Active and inactive are the calls of the source. Rule as the data show it: active = fold change permeability below about 0.7 or above about 1.3; inactive = in between.
Assay: compounds altering in vitro BBB leakiness – cell-based, FITC-avidin fluorescence, HTS, primary screen (AID 1963498); also: test concentration not given here
Conditions: brain endothelial barrier, actives lie on both sides

Fold change permeability, inactive:
CCSC(=N)N 1.1, Cc1ccc(O)c(N=Nc2ccccc2)n1 1.2, Fc1ccc(NC(=S)NCCCn2ccnc2)c(F)c1 0.9, O=C(O)/C=C/c1ccc(O)c(O)c1 0.8, N[C@@H](CCCC(=O)O)C(=O)O 1.1, CCCCCCCC/C=C\CCCCCCCC(=O)O 0.9, OC[C@H]1NC[C@H](O)[C@@H](O)[C@@H]1O 1.1, Cc1c(Cl)cccc1Nc1ncccc1C(=O)O 1.1, CC1CNc2c(cccc2S(=O)(=O)N[C@@H](CCCN=C(N)N)C(=O)N2CC[C@@H](C)C[C@@H]2C(=O)O)C1 (some centres not stated) 0.9, CN(C)[C@@H]1C(=O)C(C(N)=O)=C(O)[C@@]2(O)C(=O)C3=C(O)c4c(O)ccc(Cl)c4[C@@H](O)[C@H]3C[C@@H]12 1, CC(C)NCC(O)COc1ccc(CCOCC2CC2)cc1 (configuration not stated) 1.2, O=P(O)(O)C(Cl)(Cl)P(=O)(O)O 1.1, Nc1nc2c(c(=O)[nH]1)C[C@@H](CCc1ccc(C(=O)N[C@@H](CCC(=O)O)C(=O)O)cc1)CN2 0.9

Fold change permeability, active:
CC(C)NCC(O)c1ccc(NS(C)(=O)=O)cc1 (configuration not stated) 0.7, C=C1CCN([C@H](C)[C@](O)(Cn2cncn2)c2ccc(F)cc2F)CC1 1.4, COc1cc2c(cc1O)[C@@H](Cc1ccc(O)c(Oc3ccc(C[C@@H]4c5cc(OC)c(OC)cc5CCN4C)cc3)c1)N(C)CC2 1.6, CCCCCCCCCCCCCCSCC(=O)O 1.6
